# According to PubChem BioAssay (Tox21):
# Unmarked numbers belong to inactive results. Results filed as inconclusive are left out. Where a call stands in place of a potency, no number is given. Active and inactive are the calls of the source. Calls follow the shape of the dose curve; as a rule, active = well fitted curve in the direction sought with a large enough effect in the repeat runs; inconclusive = weak or mixed curves; inactive = no such curve, though single readings can be large; an effect the other way counts as inactive or inconclusive.
# How the values were obtained:
# [1] = Caspase-3/7 induction in CHO-K1 cells by small molecules, qHTS assay (AID 1346980); conditions: CHO-K1 caspase-3/7 induction, Caspase-Glo luminescence, 17 h; series mostly up to 92.4 µM; also: nearly all actives have a fitted effect of over 15% in size
# Method in brief: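 Wild-type CHO-K1 cells exposed to compounds for 17hr at 37 C, 5% CO2. Caspase-3/7 activity then measured by Caspase-Glo 3/7 luminescence after 30min at room temperature.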
# [2] = Caspase-3/7 induction in HepG2 cells by small molecules, qHTS cell viability counter screen (AID 1346981); conditions: CellTiter-Fluor fluorescence, 17 h; series mostly up to 92.4 µM; also: nearly all actives have a fitted effect of over 30% in size
# Method in brief: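 Counter screen for cytotoxicity: HepG2 exposed 16 hr to compounds, then CellTiter-Fluor viability signal (fluorescence, 1 hr reagent incubation).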
# [3] = target: Nuclear receptor subfamily 1 group I member 2 (Homo sapiens) (UniProt O75469); test: Human pregnane X receptor (PXR) small molecule agonists, qHTS assay (AID 1346982); conditions: PXR-Luc HepG2, CYP3A4 luciferase reporter, 24 h; series mostly up to 92.4 µM; also: nearly all actives have a fitted effect of over 35% in size; also: potency is read from the fitted curve at half-maximal effect
# Nuclear receptor subfamily 1 group I member 2 (Homo sapiens), sequence (O75469 whole entry, looked up): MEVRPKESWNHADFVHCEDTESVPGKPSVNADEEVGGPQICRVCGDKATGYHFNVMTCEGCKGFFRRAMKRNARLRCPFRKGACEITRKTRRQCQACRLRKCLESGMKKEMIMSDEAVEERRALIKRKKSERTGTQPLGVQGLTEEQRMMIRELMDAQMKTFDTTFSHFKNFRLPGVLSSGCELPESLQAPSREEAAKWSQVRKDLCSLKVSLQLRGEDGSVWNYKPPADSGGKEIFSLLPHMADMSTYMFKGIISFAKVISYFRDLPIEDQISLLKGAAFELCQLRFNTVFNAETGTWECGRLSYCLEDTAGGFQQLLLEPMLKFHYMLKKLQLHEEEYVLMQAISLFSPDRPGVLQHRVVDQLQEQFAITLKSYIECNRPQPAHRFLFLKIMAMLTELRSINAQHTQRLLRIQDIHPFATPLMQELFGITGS
# Method in brief: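 Luminescence (ONE-Glo, 30 min RT) after 24 hr compound exposure of PXR-Luc HepG2 cells; cells rested 5 hr post-plating in 5% charcoal-stripped FBS medium.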
# [4] = target: Cytochrome P450 2D6 (Homo sapiens) (UniProt P10635); test: Cytochrome P450 Family 2 Subfamily D Member 6 (CYP2D6) small molecule antagonists: luciferase reporter qHTS assay (AID 1671196); conditions: P450-Glo CYP2D6 enzyme assay, luciferin luminescence, 1 h; series mostly up to 115 µM; also: nearly all actives have a fitted effect of over 50% in size; also: potency is read from the fitted curve at half-maximal effect
# Cytochrome P450 2D6 (Homo sapiens), sequence (P10635 whole entry, looked up): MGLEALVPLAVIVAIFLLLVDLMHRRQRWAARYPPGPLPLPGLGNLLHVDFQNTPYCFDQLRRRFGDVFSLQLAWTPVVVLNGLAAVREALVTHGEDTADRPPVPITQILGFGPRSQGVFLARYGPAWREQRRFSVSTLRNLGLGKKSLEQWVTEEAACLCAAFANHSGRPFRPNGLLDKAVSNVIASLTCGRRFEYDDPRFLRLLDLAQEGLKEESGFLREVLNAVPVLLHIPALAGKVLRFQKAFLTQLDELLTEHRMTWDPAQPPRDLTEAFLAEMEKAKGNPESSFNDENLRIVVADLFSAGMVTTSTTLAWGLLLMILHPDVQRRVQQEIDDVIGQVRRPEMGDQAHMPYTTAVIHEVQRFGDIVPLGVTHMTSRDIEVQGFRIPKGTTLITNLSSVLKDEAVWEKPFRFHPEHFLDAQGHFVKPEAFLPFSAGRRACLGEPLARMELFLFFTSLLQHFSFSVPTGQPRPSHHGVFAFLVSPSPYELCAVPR
# Method in brief: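 Inhibition of CYP2D6 was gauged by loss of luminescence, since light produced tracks the luciferin generated from a proluciferin substrate. A 10 min room-temperature preincubation preceded 1 h NADPH-supported turnover.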
# [5] = target: Cytochrome P450 2C9 (Homo sapiens) (UniProt P11712); test: Cytochrome P450 Family 2 Subfamily C Member 9 (CYP2C9) small molecule antagonists: luciferase reporter qHTS assay (AID 1671198); conditions: P450-Glo CYP2C9 enzyme assay, luciferin luminescence; series mostly up to 115 µM; also: nearly all actives have a fitted effect of over 50% in size; also: potency is read from the fitted curve at half-maximal effect
# Cytochrome P450 2C9 (Homo sapiens), sequence (P11712 whole entry, looked up): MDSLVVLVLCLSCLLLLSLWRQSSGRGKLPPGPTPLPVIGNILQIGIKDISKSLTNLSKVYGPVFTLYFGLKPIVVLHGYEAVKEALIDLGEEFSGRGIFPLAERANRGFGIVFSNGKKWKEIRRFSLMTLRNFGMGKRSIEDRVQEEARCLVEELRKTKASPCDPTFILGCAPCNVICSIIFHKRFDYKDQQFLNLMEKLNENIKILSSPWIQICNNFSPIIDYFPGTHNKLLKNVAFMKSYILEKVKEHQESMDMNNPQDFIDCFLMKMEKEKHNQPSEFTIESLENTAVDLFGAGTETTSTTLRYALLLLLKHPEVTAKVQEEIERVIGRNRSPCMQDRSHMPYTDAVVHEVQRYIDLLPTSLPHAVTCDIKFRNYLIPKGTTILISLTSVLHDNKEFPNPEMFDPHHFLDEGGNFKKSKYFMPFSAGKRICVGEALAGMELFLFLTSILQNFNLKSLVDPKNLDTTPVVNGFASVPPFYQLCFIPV
# Method in brief: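 P450-Glo proluciferin substrate with CYP2C9 enzyme; 10 min RT preincubation, then NADPH regeneration 1 h at 37C; luciferin detection reagent 20 min RT, luminescence in relative luminescence units.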
# [6] = target: Cytochrome P450 1A2 (Homo sapiens) (UniProt P05177); test: Cytochrome P450 Family 1 Subfamily A Member 2 (CYP1A2) small molecule antagonists: luciferase reporter qHTS assay (AID 1671199); conditions: P450-Glo CYP1A2 enzyme, luciferin luminescence, 1 h; series mostly up to 115 µM; also: nearly all actives have a fitted effect of over 50% in size; also: potency is read from the fitted curve at half-maximal effect
# Cytochrome P450 1A2 (Homo sapiens), sequence (P05177 whole entry, looked up): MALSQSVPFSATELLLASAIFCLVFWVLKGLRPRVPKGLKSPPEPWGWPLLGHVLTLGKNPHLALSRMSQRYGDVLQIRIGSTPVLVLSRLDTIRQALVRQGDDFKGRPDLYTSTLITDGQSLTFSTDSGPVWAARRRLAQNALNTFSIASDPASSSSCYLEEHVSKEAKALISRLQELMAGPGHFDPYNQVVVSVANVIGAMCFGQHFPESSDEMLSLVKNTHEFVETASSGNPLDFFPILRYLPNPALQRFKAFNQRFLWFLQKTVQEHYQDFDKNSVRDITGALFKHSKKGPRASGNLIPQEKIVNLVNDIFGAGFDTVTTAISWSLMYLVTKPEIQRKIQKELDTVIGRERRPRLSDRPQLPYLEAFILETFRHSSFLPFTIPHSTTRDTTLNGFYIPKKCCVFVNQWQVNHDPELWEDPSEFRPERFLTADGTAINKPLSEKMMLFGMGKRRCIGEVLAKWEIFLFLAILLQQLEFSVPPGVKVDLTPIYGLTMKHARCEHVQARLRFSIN
# Method in brief: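 Signal from luciferin formed by CYP1A2 from a proluciferin substrate is read as luminescence, expressed in relative luminescence units. Compounds sit with enzyme 10 min, NADPH-driven reaction runs 1 h, all at room temperature.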
# [7] = target: Voltage-gated inwardly rectifying potassium channel KCNH2 (Homo sapiens) (UniProt Q12809); test: Human Ether-a-go-go-Related Gene (hERG) channel small molecule antagonists: fluorescence cell-based qHTS assay (AID 1671200); conditions: hERG-U2OS cells, FluxOR thallium flux fluorescence; series mostly up to 76.8 µM;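 also: hERG-expressing U2OS cells given a thallium stimulus after FluxOR II dye loading; nearly all actives have a fitted effect of over 50% in size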
# Voltage-gated inwardly rectifying potassium channel KCNH2 (Homo sapiens), sequence (Q12809 whole entry, looked up): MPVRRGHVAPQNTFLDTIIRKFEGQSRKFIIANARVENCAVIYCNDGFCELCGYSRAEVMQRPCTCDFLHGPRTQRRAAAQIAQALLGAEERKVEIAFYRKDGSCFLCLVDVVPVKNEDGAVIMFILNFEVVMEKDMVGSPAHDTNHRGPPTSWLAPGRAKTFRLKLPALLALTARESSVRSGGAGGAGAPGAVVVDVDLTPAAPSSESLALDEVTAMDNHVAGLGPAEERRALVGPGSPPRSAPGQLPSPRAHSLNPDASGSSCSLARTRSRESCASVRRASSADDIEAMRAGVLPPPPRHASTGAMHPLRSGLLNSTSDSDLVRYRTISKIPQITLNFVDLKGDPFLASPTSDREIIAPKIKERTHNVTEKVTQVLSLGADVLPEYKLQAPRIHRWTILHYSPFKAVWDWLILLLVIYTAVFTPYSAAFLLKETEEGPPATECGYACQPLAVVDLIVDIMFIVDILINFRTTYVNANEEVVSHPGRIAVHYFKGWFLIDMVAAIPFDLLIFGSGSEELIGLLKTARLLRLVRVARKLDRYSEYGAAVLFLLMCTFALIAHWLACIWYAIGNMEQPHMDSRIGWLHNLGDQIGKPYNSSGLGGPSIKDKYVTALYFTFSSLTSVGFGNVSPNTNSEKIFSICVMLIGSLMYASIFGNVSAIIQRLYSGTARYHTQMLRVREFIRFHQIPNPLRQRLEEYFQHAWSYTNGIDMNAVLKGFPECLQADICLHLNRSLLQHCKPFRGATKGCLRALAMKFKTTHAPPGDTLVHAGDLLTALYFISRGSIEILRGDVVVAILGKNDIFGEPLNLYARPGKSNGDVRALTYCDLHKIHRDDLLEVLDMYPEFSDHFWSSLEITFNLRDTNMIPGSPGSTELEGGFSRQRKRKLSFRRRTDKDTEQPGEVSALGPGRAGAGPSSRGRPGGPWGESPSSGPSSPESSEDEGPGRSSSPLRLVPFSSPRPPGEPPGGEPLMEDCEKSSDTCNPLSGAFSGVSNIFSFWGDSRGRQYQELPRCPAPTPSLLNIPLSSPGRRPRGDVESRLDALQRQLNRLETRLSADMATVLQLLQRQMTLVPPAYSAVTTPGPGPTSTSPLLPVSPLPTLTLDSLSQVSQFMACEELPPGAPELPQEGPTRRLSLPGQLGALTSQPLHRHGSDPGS
# Method in brief: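 Thallium served as the potassium surrogate; its influx into dye-loaded U2OS cells carrying the channel was measured by fluorescence over 2 min.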
# [8] = target: Cytochrome P450 3A4 (Homo sapiens) (UniProt P08684); test: Cytochrome P450 Family 3 Subfamily A Member 4 (CYP3A4) small molecule antagonists: luciferase reporter qHTS assay (AID 1671201); conditions: P450-Glo CYP3A4 enzyme, luciferin luminescence, 1 h; series mostly up to 115 µM; also: nearly all actives have a fitted effect of over 50% in size
# Cytochrome P450 3A4 (Homo sapiens), sequence (P08684 whole entry, looked up): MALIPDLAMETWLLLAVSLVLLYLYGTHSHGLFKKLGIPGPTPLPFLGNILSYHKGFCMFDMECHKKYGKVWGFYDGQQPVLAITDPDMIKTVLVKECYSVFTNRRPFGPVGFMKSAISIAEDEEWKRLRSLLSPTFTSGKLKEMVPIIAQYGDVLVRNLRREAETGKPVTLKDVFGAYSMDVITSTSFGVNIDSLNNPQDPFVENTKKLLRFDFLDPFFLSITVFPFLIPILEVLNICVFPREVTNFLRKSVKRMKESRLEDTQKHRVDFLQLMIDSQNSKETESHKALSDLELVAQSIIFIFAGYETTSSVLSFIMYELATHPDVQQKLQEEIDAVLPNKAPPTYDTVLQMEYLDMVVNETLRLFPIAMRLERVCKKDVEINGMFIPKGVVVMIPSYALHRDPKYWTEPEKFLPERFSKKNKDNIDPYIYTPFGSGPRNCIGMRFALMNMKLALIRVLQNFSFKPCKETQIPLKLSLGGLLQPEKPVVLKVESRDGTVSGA
# Method in brief: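 Relative luminescence units after 20 min with luciferin detection reagent served as read-out. Beforehand, CYP3A4 turned over a proluciferin substrate for 1 h at room temperature with NADPH regeneration, following 10 min compound preincubation.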
# [9] = target: Cytochrome P450 2C19 (Homo sapiens) (UniProt P33261); test: Cytochrome P450 Family 2 Subfamily C Member 19 (CYP2C19) small molecule antagonists: luciferase reporter qHTS assay (AID 1671197); conditions: P450-Glo CYP2C19 enzyme, luciferin luminescence, 1 h; series mostly up to 115 µM; also: nearly all actives have a fitted effect of over 65% in size; also: potency is read from the fitted curve at half-maximal effect
# Cytochrome P450 2C19 (Homo sapiens), sequence (P33261 whole entry, looked up): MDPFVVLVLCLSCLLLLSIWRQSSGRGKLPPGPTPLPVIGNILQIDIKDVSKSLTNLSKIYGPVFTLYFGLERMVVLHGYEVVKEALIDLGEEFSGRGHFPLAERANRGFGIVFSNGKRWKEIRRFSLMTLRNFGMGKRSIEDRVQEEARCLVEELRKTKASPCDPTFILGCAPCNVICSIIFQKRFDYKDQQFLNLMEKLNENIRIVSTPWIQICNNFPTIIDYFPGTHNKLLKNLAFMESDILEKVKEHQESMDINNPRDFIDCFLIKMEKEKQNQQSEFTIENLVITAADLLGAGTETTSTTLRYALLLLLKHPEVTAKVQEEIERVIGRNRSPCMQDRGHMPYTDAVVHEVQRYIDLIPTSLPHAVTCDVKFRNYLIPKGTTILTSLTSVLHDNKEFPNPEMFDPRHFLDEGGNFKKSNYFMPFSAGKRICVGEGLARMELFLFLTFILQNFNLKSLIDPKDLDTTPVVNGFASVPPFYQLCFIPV
# Method in brief: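 P450-Glo CYP2C19 screening system; proluciferin substrate; DMSO compound stocks; 10 min RT preincubation; NADPH regeneration, 1 h at 37C; luciferin detection reagent, 20 min RT; luminescence as RLU.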
structure (smiles),measurement,setting,value
CC1(C)[C@H](C(=O)OCc2cccc(Oc3ccccc3)c2)[C@@H]1C=C(Cl)Cl,Potency,[1],inactive
same,Potency,[2],inactive
same,Potency,[3],inactive
same,Potency,[4],inactive
same,Potency,[5],inactive
same,Potency,[6],inactive
same,Potency,[7],inactive
same,Potency,[8],inactive
Nc1cc([N+](=O)[O-])ccc1Cl,Potency,[1],inactive
same,Potency,[2],inactive
same,Potency,[3],inactive
same,Potency,[4],inactive
same,Potency,[5],inactive
same,Potency,[6],17.8 µM (active)
same,Potency,[7],inactive
Cc1ccc2n[nH]nc2c1,Potency,[1],inactive
same,Potency,[2],inactive
same,Potency,[3],inactive
same,Potency,[4],inactive
same,Potency,[5],inactive
same,Potency,[7],inactive
same,Potency,[8],inactive
CCN(CC)c1ccc(C=O)c(O)c1,Potency,[1],inactive
same,Potency,[2],inactive
same,Potency,[3],61.1 µM (active)
same,Potency,[4],inactive
same,Potency,[5],inactive
same,Potency,[6],17.8 µM (active)
same,Potency,[7],inactive
same,Potency,[8],inactive
C=CC(=O)OCCOC1C2CCC1C1CC=CC12 (stereo not drawn),caspase-3/7 activation,[1],0.29% [at 19 µM]
same,"activity change, negative = cytotoxicity",[2],6.81% [at 19 µM]
same,activation,[3],5.97% [at 19 µM]
same,"activity change, negative = inhibition",[4],-35.4% [at 23.6 µM]
same,Potency,[9],19 µM (active)
same,"activity change, negative = inhibition",[5],-18.2% [at 23.6 µM]
same,"activity change, negative = inhibition",[6],-16.8% [at 23.6 µM]
same,"activity change, negative = inhibition",[7],2.03% [at 15.8 µM]
same,"activity change, negative = inhibition",[8],-3.35% [at 23.6 µM]
Cn1c(=O)[nH]c2ncn(C)c2c1=O,Potency,[1],inactive
same,Potency,[2],inactive
same,Potency,[3],inactive
same,Potency,[4],inactive
same,Potency,[9],inactive
same,Potency,[5],inactive
same,Potency,[6],inactive
same,Potency,[7],inactive
same,Potency,[8],inactive
c1ccc2occc2c1,Potency,[1],inactive
same,Potency,[2],inactive
same,Potency,[3],inactive
same,Potency,[4],31.7 µM (active)
same,Potency,[5],35.6 µM (active)
same,Potency,[6],28.3 µM (active)
same,Potency,[7],inactive
same,Potency,[8],inactive
O=C(O)CN(CCCN(CC(=O)O)CC(=O)O)CC(=O)O,caspase-3/7 activation,[1],5.17% [at 19 µM]
same,"activity change, negative = cytotoxicity",[2],-12.2% [at 19 µM]
same,activation,[3],1.69% [at 19 µM]
same,"activity change, negative = inhibition",[4],2.09% [at 23.6 µM]
same,"activity change, negative = inhibition",[5],-3.48% [at 23.6 µM]
same,"activity change, negative = inhibition",[6],-0.26% [at 23.6 µM]
same,"activity change, negative = inhibition",[8],-1.42% [at 23.6 µM]
